PubChem BioAssay AID588651 (The Scripps Research Institute Molecular Screening Center, 2011)
A number with no mark means an inactive call. Active and inactive are the calls of the source. Rule as the data show it: active = inhibition above about 65%; inactive = the rest.

tested on: Fam108b; assay: Fam108b inhibitors and proteome off-target selectivity – biochemical, gel-based ABPP, recombinant soluble Fam108b, HTS hits, complex proteome, late-stage follow-up (AID 588651); conditions: FP-rhodamine labeling in proteome, at 20 µM, hits give high values;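 also: Fam108b spiked into mouse brain membrane proteome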

Structure (SMILES) | inhibition
O=C(NCC1CC1)c1ccc(Nc2nc3ccc(Br)cc3[nH]2)cc1 | 0%
Cn1c2ccccc2c2cc(C=NNC(=O)c3cc(O)ccc3O)ccc21 | 80% (active)
Oc1cccc2cc3cccc(O)c3c(O)c12 | 85% (active)
Cc1nc2scc(-c3ccc(Cl)cc3)c2c(=O)o1 | 95% (active)
Cc1c(O)ccc(C=NNc2nc(-c3cccnc3)nc3ccccc23)c1O | 85% (active)
Oc1ccc(C=NNc2ccnc3cc(Cl)ccc23)cc1O | 65% (active)
Oc1ccc(C2Nc3cccc4cccc(c34)N2)c(O)c1 | 0%
O=C(Nc1ccc(-c2csc(Nc3ccccc3)n2)cc1)c1cc([N+](=O)[O-])cc(C(F)(F)F)c1 | 60%
CCN(CC)S(=O)(=O)c1cc(NC(=O)COC(=O)c2sc3ccccc3c2Cl)ccc1C | 10%
O=C(Nc1ccc2[nH]c(=S)sc2c1)Nc1ccccc1F | 20%
O=C(Nc1cccc(C(F)(F)F)c1)Nc1ccc(N2CCCC2)c(S(=O)(=O)Nc2ccccc2Cl)c1 | 98% (active)
Cn1c(O)c(C=NNC(=O)c2cc3ccccc3cc2O)c2ccccc21 | 35%
O=C(CCCSc1ccccc1)Nc1nc(-c2ccco2)c(-c2ccco2)s1 | 0%
COc1ccc2oc(=O)c(-c3csc(Nc4cccc(O)c4)n3)cc2c1 | 0%
O=C(Nc1ccc(N2CCCC2)c(S(=O)(=O)Nc2cccc(C(F)(F)F)c2)c1)c1cccs1 | 85% (active)
O=S(=O)(c1cc(O)ccc1O)c1cccc2c(S(=O)(=O)c3cc(O)ccc3O)cccc12 | 10%
COc1ccc(S(=O)(=O)/N=C2\C=C(Nc3ccc(O)cc3)C(=O)c3ccccc32)cc1 | 25%

Structure (SMILES) | inhibition
Cc1ccc(S(=O)(=O)N=C2C=C(Sc3ncn[nH]3)C(=O)c3ccccc32)cc1 | 90% (active)
CCOC(=O)c1sc(NC(=O)Nc2ccc(Cl)cc2)cc1C | 0%
O=C(Nc1ccc(-c2csc(Nc3ccc(Cl)cc3)n2)cc1)c1cccc(C(F)(F)F)c1 | 95% (active)
O=C(Nc1ccc(F)cc1)Nc1ccc(N2CCCC2)c(S(=O)(=O)Nc2ccccc2Cl)c1 | 95% (active)
Oc1ccc(C=NNc2ccnc3cc(Cl)ccc23)c(O)c1O | 20%
COc1ccc2ccccc2c1C(O)c1nccn1C (centres undefined) | 0%
COc1cc2c(cc1NC(=O)Nc1ccccc1)oc1ccccc12 | 0%
CSC[C@@H]1NC(=S)N(c2ccc(C)cc2)C1=O | 0%
Cc1ccc(S(=O)(=O)Nc2ccccc2C(=O)Nc2nc(-c3ccc(F)cc3)cs2)cc1 | 40%
CCc1cc(C(Cc2ccc3ccccc3n2)=NO)c(O)cc1O | 0%
COc1cc2cc(C(=O)NN=Cc3ccccc3Cl)[nH]c2cc1OC | 10%
CCCCCCCCCCCCCCCC[n+]1ccc(C=NO)cc1 | 0%
CCOc1cc(/C=C2\C(=O)N(c3nc(-c4ccc(Br)cc4)cs3)N=C2c2ccccc2)ccc1O | 70% (active)
Cc1cc(NN=Cc2c(O)ccc3ccccc23)nc(-c2ccccc2O)n1 | 85% (active)
Oc1c(Cl)cc(Cl)c(Cl)c1Cc1c(O)c(Cl)cc(Cl)c1Cl | 0%
Cc1ccc2nc(CSc3nc(C)ccc3C#N)[nH]c2c1 | 50%
Nc1c(S(=O)(=O)c2cccc(Cl)c2)c2nc3ccccc3nc2n1N=Cc1ccc(O)c(O)c1 | 75% (active)
